# High-throughput results as filed in PubChem BioAssay.
# PNC inhibitor: blocks assembly of the perinucleolar compartment | activity change (PNC), negative = inhibition, % at 10 µM | PC3M PTB-GFP, PNC prevalence imaging, 16 h; hits give low values | 140,000 compounds, 3.1% hits | AID 2417;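 active = readout at or below -70, meaning at least 70% loss of cells showing the perinucleolar compartment, a nuclear body marking cancer cells; inconclusive = readout between -30 and a set limit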;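 note: plate controls were DMSO wells for no effect and camptothecin positive control wells for full effect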
#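 PC3M cells stably expressing PTB-GFP, 750–1000 cells/well, treated 16 h at 37 °C with compound (23 nl of library stock), in duplicate. After paraformaldehyde fixation and Hoechst stain, imaged at 20x; PNC prevalence scored by image analysis.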
# HTT aggregate: reduces HttQ103-GFP aggregates in PC12 cells | PC12 HttQ103-GFP aggregates, Acumen cytometry, 40 h | Potency, µM (doses to about 46.1 µM), inactives show top-dose activity change, negative = inhibition, usual class: inhibitors | 220,000 compounds, 1.1% hits; note: potency is the fitted concentration of half-maximal effect; % is set by controls: 0 for no effect and ±100 for the full control effect; nearly all actives have a fitted effect of over 60% in size
#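 PC12 cells with ecdysone-inducible HTT exon1 Q103-GFP, induced by 100 nM tebufenozide, given compounds in a concentration series. GFP aggregates (1–25 um, 6 SD above background) counted in lysates by laser-scanning cytometry, 488 nm excitation.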
# CBFb-RUNX1 inh: inhibitors of human CBF-beta and RUNX1 interaction. Q01196+Q13951. AlphaScreen CBFb-His/RUNX1-biotin binding, biochemical. Potency, µM (series often up to 59.8 µM), inactives show at the top dose activity, negative = inhibition, most hits filed as inhibitors. 230,000 tested, under 10 active. AID 1477; note: % of control where 0% means no effect
# Target sequence (Q01196 whole entry, looked up): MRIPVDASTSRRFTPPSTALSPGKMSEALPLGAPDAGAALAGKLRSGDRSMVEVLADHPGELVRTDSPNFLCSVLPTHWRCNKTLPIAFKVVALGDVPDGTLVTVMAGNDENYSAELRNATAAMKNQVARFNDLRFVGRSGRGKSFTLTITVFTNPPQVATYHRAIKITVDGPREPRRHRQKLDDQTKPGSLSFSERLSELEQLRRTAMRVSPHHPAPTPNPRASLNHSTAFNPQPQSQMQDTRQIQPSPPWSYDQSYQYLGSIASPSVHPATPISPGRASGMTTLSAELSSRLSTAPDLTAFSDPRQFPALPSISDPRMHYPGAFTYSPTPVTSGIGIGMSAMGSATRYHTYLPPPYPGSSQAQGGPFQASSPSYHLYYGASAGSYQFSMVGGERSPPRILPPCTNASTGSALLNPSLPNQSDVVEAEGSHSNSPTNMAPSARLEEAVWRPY
# Target sequence (Q13951 whole entry, looked up): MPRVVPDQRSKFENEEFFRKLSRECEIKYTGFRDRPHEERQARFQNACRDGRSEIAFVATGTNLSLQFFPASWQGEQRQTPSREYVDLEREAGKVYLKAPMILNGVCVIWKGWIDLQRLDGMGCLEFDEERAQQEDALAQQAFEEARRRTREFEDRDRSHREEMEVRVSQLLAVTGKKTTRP
#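 His-tagged CBF-beta and biotinylated RUNX1 (30 nM each) were premixed 20 min at room temperature, exposed to compound for 15 min, then given nickel-chelate and streptavidin AlphaScreen beads (50 ng each). After 90 min, AlphaScreen signal was read.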
# HTT cytoprotect: protects HTT-Q103 PC12 cells, measured by ATP; PC12 HTT-Q103 induced, cytoprotection, ATP luminescence, 40 h; 230,000 compounds, 0.14% hits; Potency, µM (highest dose often 56.4 µM), for inactives: cytoprotection (ATP increase), hits mostly activators; note: potency is the fitted concentration of half-maximal effect; % of control where 0% means no effect; nearly all actives have a fitted effect of over 45% in size
#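 Rat PC12, Q103 Htt exon1-GFP fusion, ecdysone promoter; tebufenozide inducer 100 nM final; compound titration; qHTS, 1500 cells/well; ATPlite luminescent read.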
# HPGD inh: inhibitors of human 15-hydroxyprostaglandin dehydrogenase (HPGD); P15428; purified HPGD, NADH fluorescence kinetic, PGE2 substrate; Potency, µM, for inactives: top-dose activity change, negative = inhibition, most hits filed as inhibitors; 150,000 compounds, 4.3% hits; AID 894; active = well fitted inhibition curve with a large enough effect, not every such curve was filed as active; inconclusive = small, poorly fitted or top-dose-only effect, or another doubt; inactive = no such curve, though single readings can be large or run the other way; note: potency is the fitted concentration of half-maximal effect; % is set by controls: 0 for no effect and ±100 for the full control effect
#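 20 nM HPGD preincubated 15 min at room temperature with compound in 50 mM Tris-HCl pH 8, 0.01% Tween 20. Started with 1 mM NAD+ and 30 uM prostaglandin E2; NADH fluorescence (360/450 nm) read 5 times over 30-s intervals, last minus first.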
# ALDH1A1 block: blocks purified human ALDH1A1 activity | P00352 | Potency, µM (series often up to 75.3 µM), inactives show at the highest dose activity, negative = inhibition, most hits filed as inhibitors | Purified ALDH1A1, NADH fluorescence, propionaldehyde substrate | AID 1030 | 220,000 compounds, 7.3% hits; active = well fitted inhibition curve with a large enough effect, not every such curve was filed as active; inconclusive = small, poorly fitted or top-dose-only effect, or another doubt; inactive = no such curve, though single readings can be large or run the other way;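 note: potency is the fitted concentration of half-maximal effect; plate controls were no enzyme wells and a reference inhibitor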
# An asterisk follows results filed as active; ? = inconclusive; · = no result shown; [ ] = dose if it differs, or a comment. In the library only some 11% were active in any assay of this set; here they are far more common. Unless noted, calls come from the whole dose curve; as a rule, active = well fitted curve in the direction sought with a large enough effect; inconclusive = small, poorly fitted or top-dose-only effect, or another doubt; inactive = no such curve, though single readings can be large; an effect the other way counts as inactive or inconclusive.
SMILES,PNC inhibitor,HTT aggregate,CBFb-RUNX1 inh,HTT cytoprotect,HPGD inh,ALDH1A1 block
COc1ccc(C=O)cc1OS(=O)(=O)c1ccc(NC(C)=O)cc1,15,27%,-1%,-8%[10 µM],?,-9%
C=CCN1C(=O)C(CC(=O)Nc2ccc(OCCC)cc2)N(CCCN2CCN(Cc3ccccc3)CC2)C1=S (centres undefined),·,?,-3%,-157%,·,?
Cc1ccc2c(c1)COc1c3ccc(C(=O)N4CCCCC4)cc3nn1-2,·,9%[9.22 µM],-2%,3%[10 µM],·,·
COC(=O)c1cccc(S(=O)(=O)N2CCC(c3nc4ccccc4o3)CC2)c1,136,-26%,3%,?,-12%,12%
COC(=O)C1=C(C)OC(N)=C(C#N)C1c1ccccc1 (centres undefined),-25,12%,9%,-11%,-22%,?
Cc1ccc(C)c(-n2c3nc(=O)[nH]c(=O)c-3cc3cc([N+](=O)[O-])ccc32)c1,-116*,4%,3%,-52%[10 µM],?,?
CCCn1nc(CC(=O)OCC)c2ccccc2c1=O,83,-12%,1%,-1%,-15%,2%
CC(NC(=O)NC(N)=O)(C(F)(F)F)C(F)(F)F,-109*,0%,9%,2%,-5%,0%
Cn1cccc1C(C#N)c1cccc(F)c1C#N (centres undefined),·,-2%,-8%,-3%[10 µM],·,25µM*
COc1ccc(-c2nnc3n2N=C(c2c(OC)cccc2OC)CS3)cc1,·,·,9%,·,·,·
Cc1ccc(Cn2nnc3c(=O)[nH]c(C4CCN(S(=O)(=O)c5cc(C)ccc5C)CC4)nc32)cc1,44,?,1%,-74%,22µM*,-6%
CCN(CC)C(=O)Cn1nnc(-c2ccc(C)o2)n1,-3,-18%,4%,-26%[10 µM],-11%,25µM*
O=C(CCNS(=O)(=O)c1cccc2nonc12)NC1CCCCCC1,·,7%,6%,-19%,·,25µM*
COc1ccccc1N(CC(=O)NCC1CCCO1)C(=O)CNS(=O)(=O)c1ccccc1 (centres undefined),·,-11%[9.22 µM],-2%,14%[10 µM],·,·
N=C1/C(=C\c2coc3ccc(O)cc3c2=O)C(=O)N=C2SC=CN12,·,-3%[9.22 µM],-8%,2%[10 µM],·,16µM*
COc1ccccc1CCn1c(=O)c(-c2cccc(Cl)c2)nc2cncnc21,·,·,·,-306%,·,2%
O=C(NC1CCCCCCC1)c1ccc(CNc2c(N3CCOCC3)c(=O)c2=O)cc1,-26,0%,4%,-4%[10 µM],18µM*,?
CCOc1cccc(C(=O)NCc2ccccc2)c1,·,-11%,5%,-15%,·,1%
COCCNC(=O)Cn1cc(C(=S)N2CCOCC2)c2ccccc21,·,3%[9.22 µM],-1%,-33%,·,32µM*
COc1ccccc1N1CCN(C(=O)c2cc(-c3ccc4c(c3)OCO4)on2)CC1,-25,-7%,1%,4%,-29%,?
c1ncc(CCCC2CCNCC2)[nH]1,·,·,10%,·,·,·
CCOc1ccc(C(C)C)cc1S(=O)(=O)N1CCOCC1,·,3%,2%,3%,·,8.9µM*
Nc1c(C(=O)c2ccc(Cl)cc2)oc2ccccc12,54,-10%,12%,5%[0.074 µM],-9%,3%
Cc1onc(-c2c(Cl)cccc2Cl)c1C(=O)N=C(N)N1CC(C)OC(C)C1 (centres undefined),·,16%[9.22 µM],2%,2%[10 µM],·,·
Oc1c(N=NC(=S)Nc2ccccc2F)c2ccccc2n1Cc1ccc(F)cc1,·,?,?,0%,·,16µM*
CC(=O)N(/N=C1\Sc2ccccc2C1=O)c1cccc(C)c1,?,24%,-6%,-13%,3.5µM*,?
O=[N+]([O-])c1ccc(-c2c(O)c3ccccc3c3nc4ccccc4nc23)cc1,·,7.1µM*,10%,-18%,·,-1%
O=S(=O)(Nc1cccnc1)c1ccc(C2CCCCC2)cc1,36,2.8µM*,3%,7%[10 µM],-4%,6%
